Test results taken from the supplement of paper PMC7411054.

Legend:
Conditions in all cases: treatment time: 24 h
[1] = system: HepG2-CANX-COX4; test: lowest phenotypically active concentration; higher = less potent
In short: (§1)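 Two criteria together defined phenotypic activity: deviation and reproducibility. Deviation meant ≥3 of 4 wells beyond the 95th percentile of Euclidean distances in solvent control wells, and reproducibility meant a median replicate Pearson correlation above the 95th percentile of non-replicates. Wells had been treated for 24 h at 0.3, 1, 3 or 9 µM in fifteen gene-edited A549, HepG2 and WPMY1 reporter lines before live imaging.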

[2] = system: HepG2-GM130-SQSTM1; test: as above
In short: as §1

[3] = system: HepG2-TP53BP1-CLTA; test: as above
In short: as §1

[4] = system: HepG2-TUBA1B-RELA; test: as above
In short: as §1

[5] = system: A549-CANX-COX4; test: phenotypically active (imaging signature differs from DMSO and reproducible) at any of 0.3-9 uM (binary (1 = active, 0 = inactive)); higher = active
In short: as §1

[6] = system: A549-TP53BP1-CLTA; test: as above
In short: as §1

[7] = system: HepG2-ACTB-RAB5A; test: as above
In short: as §1

[8] = system: HepG2-CANX-COX4; test: as above
In short: as §1

[9] = system: HepG2-GM130-SQSTM1; test: as above
In short: as §1

[10] = system: HepG2-TP53BP1-CLTA; test: as above
In short: as §1

[11] = system: HepG2-TUBA1B-RELA; test: as above
In short: as §1

[12] = system: WPMY1-ACTB-RAB5A; test: as above
In short: as §1

[13] = system: WPMY1-CANX-COX4; test: as above
In short: as §1

[14] = system: WPMY1-GM130-SQSTM1; test: as above
In short: as §1

[15] = system: WPMY1-TP53BP1-CLTA; test: as above
In short: as §1

[16] = system: WPMY1-TUBA1B-RELA; test: as above
In short: as §1

[17] = system: HepG2-ACTB-RAB5A; test: lowest phenotypically active concentration; higher = less potent
In short: as §1

[18] = system: WPMY1-ACTB-RAB5A; test: as above
In short: as §1

[19] = system: WPMY1-CANX-COX4; test: as above
In short: as §1

[20] = system: WPMY1-GM130-SQSTM1; test: as above
In short: as §1

[21] = system: WPMY1-TP53BP1-CLTA; test: as above
In short: as §1

[22] = system: A549-CANX-COX4; test: as above
In short: as §1

[23] = system: A549-TP53BP1-CLTA; test: as above
In short: as §1

[24] = system: WPMY1-TUBA1B-RELA; test: as above
In short: as §1

Row | Compound | lowest phenotypically active concentration [1] | lowest phenotypically active concentration [2] | lowest phenotypically active concentration [3] | lowest phenotypically active concentration [4] | phenotypically active [5] | phenotypically active [6] | phenotypically active [7] | phenotypically active [8] | phenotypically active [9] | phenotypically active [10] | phenotypically active [11] | phenotypically active [12] | phenotypically active [13] | phenotypically active [14] | phenotypically active [15] | phenotypically active [16] | lowest phenotypically active concentration [17] | lowest phenotypically active concentration [18] | lowest phenotypically active concentration [19] | lowest phenotypically active concentration [20] | lowest phenotypically active concentration [21] | lowest phenotypically active concentration [22] | lowest phenotypically active concentration [23] | lowest phenotypically active concentration [24]
1 | COc1ccc2c(Oc3ccc(NC(=O)c4c(C)n(CC(C)(C)O)n(-c5ccccc5)c4=O)nc3)ccnc2c1 | 9 µM | 9 µM | 9 µM | 9 µM | 0 (inactive) | 0 (inactive) | 0 (inactive) | 1 (active) | 1 (active) | 1 (active) | 1 (active) | 0 (inactive) | 0 (inactive) | 0 (inactive) | 0 (inactive) | 0 (inactive) | – | – | – | – | – | – | – | –
2 | O=c1cc(-c2cccc3c2Sc2ccccc2S3)oc(N2CCOCC2)c1 | 3 µM | 9 µM | 9 µM | 9 µM | 0 (inactive) | 0 (inactive) | 1 (active) | 1 (active) | 1 (active) | 1 (active) | 1 (active) | 1 (active) | 1 (active) | 1 (active) | 1 (active) | 0 (inactive) | 3 µM | 3 µM | 9 µM | 9 µM | 3 µM | – | – | –
3 | Nc1ccn([C@@H]2O[C@H](CO)[C@@H](O)C2(F)F)c(=O)n1 [gemcitabine] | ≤ 0.3 µM | ≤ 0.3 µM | ≤ 0.3 µM | ≤ 0.3 µM | 1 (active) | 1 (active) | 1 (active) | 1 (active) | 1 (active) | 1 (active) | 1 (active) | 1 (active) | 1 (active) | 1 (active) | 1 (active) | 1 (active) | ≤ 0.3 µM | ≤ 0.3 µM | ≤ 0.3 µM | ≤ 0.3 µM | ≤ 0.3 µM | ≤ 0.3 µM | ≤ 0.3 µM | ≤ 0.3 µM
4 | COc1cc2ncn(-c3cc(OCc4ccccc4C(F)(F)F)c(C(N)=O)s3)c2cc1OC | ≤ 0.3 µM | ≤ 0.3 µM | ≤ 0.3 µM | ≤ 0.3 µM | 1 (active) | 1 (active) | 1 (active) | 1 (active) | 1 (active) | 1 (active) | 1 (active) | 1 (active) | 1 (active) | 0 (inactive) | 1 (active) | 1 (active) | ≤ 0.3 µM | ≤ 0.3 µM | 1 µM | – | 1 µM | 1 µM | 1 µM | ≤ 0.3 µM
5 | CN1C/C(=C/c2ccc(B(O)O)cc2)C(=O)/C(=C/c2ccc(B(O)O)cc2)C1 | 3 µM | 3 µM | 9 µM | 3 µM | 1 (active) | 1 (active) | 1 (active) | 1 (active) | 1 (active) | 1 (active) | 1 (active) | 1 (active) | 1 (active) | 1 (active) | 1 (active) | 1 (active) | ≤ 0.3 µM | 3 µM | 3 µM | ≤ 0.3 µM | 3 µM | ≤ 0.3 µM | ≤ 0.3 µM | 3 µM
6 | Cc1nc(NC(=O)N2CCC[C@H]2C(N)=O)sc1-c1ccnc(C(C)(C)C(F)(F)F)c1 [alpelisib] | ≤ 0.3 µM | 1 µM | 9 µM | 1 µM | 1 (active) | 1 (active) | 1 (active) | 1 (active) | 1 (active) | 1 (active) | 1 (active) | 0 (inactive) | 1 (active) | 1 (active) | 1 (active) | 1 (active) | 1 µM | – | 3 µM | 3 µM | 3 µM | 3 µM | 9 µM | 9 µM
7 | O=c1[nH]cc(F)c(=O)[nH]1 [5-Fluorouracil] | 3 µM | 3 µM | 3 µM | 3 µM | 1 (active) | 1 (active) | 1 (active) | 1 (active) | 1 (active) | 1 (active) | 1 (active) | 0 (inactive) | 0 (inactive) | 0 (inactive) | 1 (active) | 0 (inactive) | 3 µM | – | – | – | 9 µM | 3 µM | 9 µM | –
